# Hits are enriched below; roughly 1.4% of the tested compounds scored in any of these assays.
# PglD DTNB – inhibitors of Campylobacter jejuni PglD acetyltransferase. 360,000 tested, 0.098% active. purified PglD enzyme, DTNB colorimetric CoA detection. inhibition, % at 12.5 µM; in the data active means inhibition above about 16%, passing the limit was not always enough; inconclusive means no clear call, values can overlap the other calls
# CFTR F508del cor – CFTR F508del correction in bronchial cells; CFBE cells, YFP halide quenching; stimulated with forskolin plus potentiator P3; % fluorescence drop versus neutral controls; activity (quench increase), % at 7.58 µM; 350,000 tested, 0.36% active; AID 720511;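 active means mean added fluorescence quench of at least 8% versus neutral control, with both replicates also reaching 8%; inconclusive means only one of the mean or replicate conditions met; inactive means mean below 8% and not both replicates reaching 8%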;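 further: cells transiently co-express mutant CFTR-F508del with the halide-sensitive YFP; corrector assay measuring rescue of mutant channel to the surface after 24 h compound exposure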
# ARNT TACC3 PPI – disrupts binding between human ARNT and TACC3; inhibition, % at 9.99 µM; AID 623870; Q9Y6A5; 390,000 tested, 0.66% active; AlphaScreen His-ARNT PAS-B/GST-TACC3 binding, luminescence; TACC3 fragment carries E629A point mutation;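 active means mean inhibition of replicates at least 50% and at least half of replicates each reaching 50%; inconclusive means half or more replicates reach 50% but mean below 50%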
# Statin myotox sup – protects C2C12 myotubes from simvastatin toxicity. ATP luminescence, 48 h; scaled: DMSO 0, geranylgeraniol control 100. rescue of ATP level, % at 7.49 µM. 330,000 tested, 0.78% active. AID 602340;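 active means mean ATP rescue above about 67%, or every replicate alone reaching that limit, limit read from the data, passing the limit was not always enough; inconclusive means no clear call, values can overlap the other calls; inactive means mean under the limit and some replicate under it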;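 further: myotubes were challenged with 10 µM simvastatin during compound exposure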
# A number is an active result; i = inactive; ? = inconclusive; nt = no result given; + = active, no number.
SMILES,PglD DTNB,CFTR F508del cor,ARNT TACC3 PPI,Statin myotox sup
CN(C)CCN1C(=O)c2oc3ccccc3c(=O)c2C1c1ccc(F)cc1 (configuration not stated),i,nt,i,i
Cc1cccc(NCC(=O)NNC(=S)Nc2ccccc2)c1,nt,i,46.9,nt
COC(=O)c1nc(-n2nc(C)cc2C)ccc1Cl,i,nt,i,i
Cc1ccc(N(C(=O)c2csnn2)C(C(=O)NC2CCCCC2)c2ccccn2)cc1C (configuration not stated),i,i,i,81
O=C(C[C@H]1CC[C@H]2[C@@H](COC[C@@H](O)CN2S(=O)(=O)c2cccc(Cl)c2)O1)N1CCCCC1,i,i,i,i
O=C(C[C@@H]1CC[C@H](NC(=O)Nc2ccc(C(F)(F)F)cc2)[C@H](CO)O1)NCc1ccccn1,i,i,i,i
COc1ccc(Cn2c(CCC(=O)N3CCN(c4ccccn4)CC3)nc3ncccc3c2=O)cc1,i,nt,i,88
S=C(NCc1ccccn1)NN=Cc1ccccn1,nt,i,58,nt
COc1ccccc1N1CCN(C(=O)NCc2ccc(Cl)cc2)CC1,i,i,i,i
COc1ccc2oc(=O)cc(CN3CCN(Cc4ccc(OC)c(OC)c4OC)CC3)c2c1,i,i,i,123
COc1ccc(-c2nnc3c4ccccc4c(C)nn23)cc1S(=O)(=O)N1CCN(CCO)CC1,i,nt,+,i
CN(C)C(=O)[C@H]1[C@H](CO)[C@H]2Cn3c(ccc(-c4ccccc4)c3=O)[C@@H]1N2Cc1ccccn1,i,nt,i,i
CN1CCN(CCCNC(=O)C2CC(=O)N(C3CCCCC3)C2)CC1 (configuration not stated),i,nt,i,i
NCC(=O)NNC(=O)OCC1c2ccccc2-c2ccccc21,i,8.6,i,i
Nc1ccccc1-c1nc2ccccc2s1,i,i,i,i
C[C@H]1CN([C@@H](C)CO)S(=O)(=O)c2ccc(C3=CCCCC3)cc2O[C@@H]1CN(C)C(=O)c1ccc(F)cc1,i,i,i,i
CCOCCn1c(N2CCN(c3ccc(OC)cc3)CC2)nc2c1c(=O)[nH]c(=O)n2C,i,nt,i,103
CCOC(=O)/C(=C/C=C1\Sc2cc(OCC)c(OCC)cc2N1CC)C(C)=O,nt,i,51,nt
CCc1nnc(SCC(=O)Nc2ccc(C(C)=O)cc2)nc1CC,i,nt,i,113
Cc1noc(NS(=O)(=O)c2ccc(N/C=C\C(=O)c3cccs3)cc2)c1C,nt,i,i,nt
COc1ccc2c3c(n(C)c2c1)[C@@H](CO)N(C(=O)CN1CCOCC1)CC31CCN(C(C)=O)CC1,nt,i,nt,nt
CC(=O)Nc1ccc(-n2cnnn2)cc1,nt,nt,i,nt
Cc1ccc(OCCNC(=O)c2cccc(S(=O)(=O)NCc3ccccc3)c2)cc1,i,10.3,i,i
O=C1C(SC(F)(F)C(F)F)=C(C(F)(F)F)OC2C3C=CC(C3)C12 (configuration not stated),i,nt,i,107
O=C(CC(F)(F)F)N1C[C@@H]2[C@H](c3ccccc31)[C@@H](CO)N2C(=O)CN1CCOCC1,i,i,i,i
SMILES,PglD DTNB,CFTR F508del cor,ARNT TACC3 PPI,Statin myotox sup
CC1CCCC(C)N1S(=O)(=O)c1ccc(Cl)cc1 (configuration not stated),i,i,i,i
CN(Cc1c(F)cccc1Cl)C(=O)c1ccc(NC(=O)CC2SC(N3CCCCC3)=NC2=O)cc1 (configuration not stated),i,11,i,i
Cc1ccc(S(=O)(=O)N(C)C[C@@H]2Oc3c(NS(=O)(=O)c4ccc(Cl)cc4)cccc3C(=O)N([C@H](C)CO)C[C@@H]2C)cc1,i,i,i,i
Cc1noc(C)c1NC(=O)N(C)C[C@H]1Oc2ccc(NS(=O)(=O)c3cn(C)cn3)cc2CC(=O)N([C@@H](C)CO)C[C@H]1C,i,i,i,i
CCCCCCCC(=O)OCC(COC(=O)CCCCCCC)OC(=O)CCCCCCC,i,i,nt,i
COc1ccccc1NC(=O)CSc1ccc2nnc(-c3cccnc3)n2n1,i,i,71,i
CC(C)NC(=O)N(C)C[C@@H]1Oc2ccc(NC(=O)Cc3ccccc3)cc2C(=O)N([C@H](C)CO)C[C@@H]1C,i,i,i,i
Cc1cccc(NC(=O)c2ccccc2NC(=O)C2CCCCC2)c1C,i,8.1,i,i
OCCNCc1cccc(-c2ccccc2)c1O,i,i,i,100.3
Nc1ccn(C2OC(CO)C(O)C2O)c(=O)n1 (configuration not stated),i,9.7,nt,i
CCNC(=O)[C@H]1[C@H](CO)[C@H]2Cn3c(ccc(-c4ccccc4)c3=O)[C@@H]1N2Cc1cccnc1,i,i,i,i
CCOCCCNC(=S)N(CCCN(C)C)Cc1cc2cc3c(cc2[nH]c1=O)OCCO3,i,i,27.1,i
O=C1c2ccccc2C(=O)c2c1cccc2N1CCCC1,i,8.0,i,nt
CC1CCCN(S(=O)(=O)c2ccc(Br)s2)C1 (configuration not stated),i,nt,i,nt
COc1ccc2c3c([nH]c2c1)[C@@H](CO)N(C(=O)Nc1ccccc1F)CC31CN(C(=O)c2ccccc2F)C1,nt,i,nt,nt
O=C(O)C1Nc2c(Cl)cc(Cl)cc2C2C=CCC12 (configuration not stated),i,nt,i,i
C[C@H]1CN([C@@H](C)CO)C(=O)c2cc(C3=CCCC3)cnc2O[C@@H]1CN(C)C(=O)Cc1ccncc1,i,i,i,i
NC(=O)c1cc(-c2ccccc2)nc(N2CCOCC2)n1,i,nt,i,86
CCCCCCCCCC(=O)OCC(O)CO (configuration not stated),i,8.2,i,i
O=C(C[C@H]1C=C[C@@H](NC(=O)Cc2ccccn2)[C@@H](CO)O1)NCCc1ccccc1,nt,i,nt,nt
O=C(O)C(C(=O)/C=C/c1ccco1)=C1SCCS1,i,nt,nt,68
O=C(c1ccc(CN2CCOCC2)cc1)N1CCN(c2cccc(Cl)c2)CC1,i,nt,i,103
CN1CCN(S(=O)(=O)c2cccc(C(=O)Nc3cc(C(N)=O)cc(C(N)=O)c3)c2)CC1,i,i,i,i
COCCc1nnc(NC(=O)Cc2ccccc2)s1,i,nt,i,89
COc1ccc(C2C3=C(COC3=O)Oc3cc4c(cc32)OCO4)cc1OC (configuration not stated),nt,9.6,i,nt
CC(C)Nc1nc(Nc2ccc(Cl)cc2F)c2sccc2n1,i,8.6,nt,i
Cc1ccccc1N=Nc1ccc(O)c2ncccc12,i,nt,i,nt
C#CCOCCOCCOCCNc1nc(N2CCN(C(=O)CCCCCCCCCCNC(=O)Cn3cc(C[C@@H](C)O)nn3)CC2)nc(N2CCN(C(=O)CCCCCCCCCCNC(=O)[C@@H]([C@H](C)O)n3cc(C)nn3)CC2)n1,i,nt,i,106
N#C/C(C(=O)NCc1ccco1)=C1/SC(Cc2ccc(F)cc2)C(=O)N1c1ccccc1 (configuration not stated),i,nt,i,87.2
COC(=O)c1ccc(CSc2ccc3nnc(-c4ccccn4)n3n2)o1,i,i,58,i

# Compound activity deposited in PubChem by Broad Institute.
